Tau fibril FP – qHTS for Inhibitors of Tau Fibril Formation, Fluorescence Polarization; 280,000 compounds, 0.39% hits; AID 1468, 2008; Potency, µM (series often up to 57.7 µM), usual class: inhibitors; Microtubule-associated protein tau (Homo sapiens), P10636; K18 P301L tau heparin fibrillization, Alexa594 FP, 6 h; note: nearly all actives have a fitted effect of over 55% in size
Target sequence (P10636 561-689 P618L limits assumed): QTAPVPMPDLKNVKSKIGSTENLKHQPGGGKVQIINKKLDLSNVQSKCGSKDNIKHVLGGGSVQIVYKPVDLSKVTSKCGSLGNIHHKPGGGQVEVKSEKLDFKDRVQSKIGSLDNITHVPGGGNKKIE
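Human tau K18 […] P301L fragment, 15 uM unlabeled plus 0.24 uM Alexa 594-labeled tau (final), with compound and 20 uM heparin in 100 mM sodium acetate pH 7; 6 hr at 37 C, then Alexa 594 FP read.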
Tau ThT inhib – qHTS for Inhibitors of Tau Fibril Formation, Thioflavin T Binding. Microtubule-associated protein tau (Homo sapiens), P10636. 270,000 compounds, 2.1% hits. Potency, µM (doses to about 57.4 µM), most hits filed as inhibitors. recombinant tau K18 P301L, heparin-induced fibrillization, ThT fluorescence; note: nearly all actives have a fitted effect of over 55% in size
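Recombinant human tau K18 fragment […] carrying P301L, 15 uM unlabeled plus 0.24 uM Alexa 594-labeled, was fibrillized with 20 uM heparin in 100 mM sodium acetate pH 7 for 6 hr at 37 C; 30 uM ThT fluorescence read after 1 hr.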
Tau fluor counter – Counterscreen qHTS for Inhibitors of Tau Fibril Formation, Fluorescence Polarization; tau K18 P301L Alexa594 fluorescence, heparin fibrillization; Potency, µM (titrated, usually from 57.7 µM); 280,000 compounds, 0.93% hits; AID 1463, 2008; note: nearly all actives have a fitted effect of over 55% in size
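Human tau K18 P301L (15 uM unlabeled, 0.24 uM Alexa 594-labeled) in 100 mM sodium acetate pH 7 with 20 uM heparin, 6 hr at 37 C. ThT 30 uM added, 1 hr ambient; Alexa 594 FP and total fluorescence read at 555/632 nm.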
Coupling enz – qHTS Assay for Inhibitors of Fructose-1,6-bisphosphate Aldolase from Giardia Lamblia: Coupling assay counterscreen | 290,000 compounds, 0.67% hits | AID 2472, 2010 | coupling enzyme system counterscreen, AmpLite Red fluorescence | activity change, negative = inhibition, % at 58.2 µM, hits read low; in the data active = activity change below about -30%
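Counterscreen of the coupled detection system alone, without aldolase: glyceraldehyde-3-phosphate coupling enzymes plus AmpLite Red readout. Compounds at 57.5 uM final, 10 min RT preincubation, 20 min RT reaction, fluorescence 525/598 nm.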
Sfp PPTase inh – qHTS Assay for Inhibitors of Bacillus subtilis Sfp phosphopantetheinyl transferase (PPTase) | Biochemical Sfp PPTase activity, qHTS | AID 1490, 2009 | 4'-phosphopantetheinyl transferase ffp (Bacillus subtilis), Q9F4F7 | Potency, µM, usual class: inhibitors | 310,000 compounds, 3.5% hits;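 note: the enzyme is Sfp with the accession as filed and its product quenches rhodamine fluorescence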
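Reaction rates are the 30-min fluorescence difference (ex 525, em 598 nm) in wells containing 15 nM Sfp, 5 uM rhodamine-CoA and 12.5 uM BHQ-2-YbbR at pH 7.6 with 10 mM MgCl2.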
Large screens that a line does not name were inactive; [ ] = remark or other dose. Only some compounds are listed: those with a hit (about 5.2% of all), similar ones and a draw of the others. Unless noted, calls come from the whole dose curve; as a rule, active = well fitted curve in the direction sought with a large enough effect; inconclusive = small, poorly fitted or top-dose-only effect, or another doubt; inactive = no such curve, though single readings can be large; an effect the other way counts as inactive or inconclusive.

Cc1nnc(NC(=O)Nc2cccc(Cl)c2)s1	none
CN(C)c1ccc(N=Nc2ccccc2C(=O)OCC(=O)N(C)C2CCCCC2)cc1	Tau ThT inhib 7.94µM, Tau fluor counter inconclusive
CCCCCCC(=O)N(O)C1CC(=O)N(c2ccc(Cl)cc2)C1=O (stereo not drawn)	Sfp PPTase inh 25µM
O=c1c(O)c(-c2ccc(O)cc2O)oc2cc(O)cc(O)c12	Tau fibril FP inconclusive, Tau ThT inhib 12.6µM, Tau fluor counter 28.2µM[quencher]
COc1ccccc1CNc1ncnc2c1c(-c1ccccc1)cn2-c1ccc(Br)cc1	none (no result: Coupling enz, Sfp PPTase inh)
CSc1ccc(/C=C/C(=O)c2ccc(NC(=O)C(C)C)cc2)cc1	Tau ThT inhib inconclusive
NC(=S)Nc1ccc(Cl)c(Cl)c1	none (no result: Tau ThT inhib)
CCN1CCc2nc3sc(C(=O)N4CCc5ccccc5C4)c(N)c3cc2C1	Sfp PPTase inh 44.7µM (no result: Tau fibril FP, Tau ThT inhib, Tau fluor counter)
Cc1cc(C=C2C(=O)c3ccccc3C2=O)c(C)n1-c1ccc(C(=O)O)cc1	Tau ThT inhib 14.1µM, Sfp PPTase inh inconclusive
O=S(=O)(c1ccccc1)C(/C=N\O)/C=C/c1ccccc1 (stereo not drawn)	Tau ThT inhib inconclusive, Sfp PPTase inh 50µM
O=C(NCc1cccs1)c1ccc2c(c1)N(Cc1ccccc1Cl)C(=O)c1ccccc1S2	none (no result: Coupling enz, Sfp PPTase inh)
COc1ccc(-c2cc3ccc(O)c(CN4CCCC(C)C4)c3oc2=O)cc1OC (stereo not drawn)	Tau ThT inhib inconclusive (no result: Coupling enz, Sfp PPTase inh)
COC(=O)c1sccc1NC(=O)C1CC=CCC1C(=O)O (stereo not drawn)	none
CCOC(=O)CSc1nc(C2CC2)nc2ccccc12	Sfp PPTase inh 89µM
c1ccc2c(N3CCNCC3)nc(-c3ccc4c(c3)OCO4)nc2c1	none
O=c1[nH]c2cc3c(cc2cc1CN(Cc1ccccc1)Cc1nnnn1Cc1ccco1)OCCO3	Tau ThT inhib inconclusive, Sfp PPTase inh 11µM
CCOC(=O)C1CCCN(C(=O)C2CCN(S(=O)(=O)c3c(C)noc3/C=C/c3ccc(C)cc3)CC2)C1 (stereo not drawn)	Tau fibril FP inconclusive (no result: Coupling enz, Sfp PPTase inh)
Cc1cccnc1Nc1nc(-c2ccccc2)cs1	Sfp PPTase inh 50µM (no result: Tau fibril FP, Tau ThT inhib, Tau fluor counter)
Cc1ccsc1CN(C(=O)c1oc2cc(Br)ccc2c1C)C1CCS(=O)(=O)C1 (stereo not drawn)	none (no result: Coupling enz, Sfp PPTase inh)
Cc1ccc(C)c(-n2c(SCC(=O)NCC3CCCO3)nnc2-c2ccoc2C)c1 (stereo not drawn)	Tau fibril FP 28µM, Tau ThT inhib inconclusive, Sfp PPTase inh inconclusive
Cc1cc(C=C2C(=O)c3ccccc3C2=O)c(C)n1-c1cccc(C(=O)O)c1	Tau ThT inhib 15.8µM
CCCC[n+]1ccn(-c2nc3ccccc3nc2[N-]S(=O)(=O)c2ccccc2)c1	none
COc1cc(C(=O)NCc2ccc3c(c2)CCN3C(=O)c2ccncc2)cc(OC)c1OC	none (no result: Coupling enz, Sfp PPTase inh)
N#C/C(=C/c1ccc(O)c(O)c1)C(=O)OC/C=C/c1ccccc1	Tau fibril FP inconclusive, Tau ThT inhib 11µM, Tau fluor counter 11µM[quencher] (no result: Coupling enz)
Cc1cc(C=C2C(=O)c3ccccc3C2=O)c(C)n1-c1ccccc1	Tau ThT inhib inconclusive
COc1cccc2sc3ccc(C#CC4(N)CCCCC4)cc3c(=O)c12	Sfp PPTase inh 79µM (no result: Tau fibril FP, Tau ThT inhib, Tau fluor counter)
Cc1nn(-c2ccccc2)cc1/C=N/NC(N)=S	none
COc1cccc(C(=O)NC(=O)Nc2ccc(-n3nc(C(F)(F)F)cc3C(F)(F)F)cc2)c1	none (no result: Coupling enz, Sfp PPTase inh)
Oc1ccc(C=Nc2cccc3ccccc23)c(O)c1	Coupling enz -35 (no result: Tau fibril FP, Tau ThT inhib, Tau fluor counter)
COCCCn1c(-c2ccc(OC)cc2)nc2c1c(=O)[nH]c(=O)n2Cc1ccccc1	none (no result: Tau fibril FP, Tau ThT inhib, Tau fluor counter)
Cc1nc(C)c(-c2csc(NCc3ccccc3)n2)s1	Sfp PPTase inh 56µM
c1cncc(Nc2nc(-c3cccnc3)cs2)c1	none
c1ccc(CN2CCN(c3nc(-c4ccccc4)nc(-n4ccnc4)n3)CC2)cc1	Tau fibril FP inconclusive, Tau ThT inhib inconclusive, Sfp PPTase inh 32µM
CCC(/C=C1\Sc2ccc(OC)cc2N1CCO)=C\c1sc2ccc(OC)cc2[n+]1CCO	Tau ThT inhib 1.1µM, Tau fluor counter 0.4µM[fluorescent], Sfp PPTase inh 22µM
N#Cc1ccc(C(=O)Nc2ccc(Cl)c(-c3nc4cc(Cl)ccc4o3)c2)c(F)c1	Tau fibril FP inconclusive, Tau fluor counter inconclusive (no result: Coupling enz, Sfp PPTase inh)

Screens from PubChem.
